Measurements as given in the supplement of paper PMC11732987, “Enantioselective OTUD7B fragment discovery through chemoproteomics screening and high-throughput optimisation” (Communications Chemistry, 2025).

Key:
Experiment in all cases: log2 ratio of Biotin-Ahx-Ub-VS probe labelling (fragment/DMSO); higher = less target engagement (more negative = stronger competition), active = hit call of the paper (q ≤ 0.05, log2 ratio ≤ -1)
Conditions in all cases: compound concentration: 200 uM; treatment time: 3 h
[1] = target: T1, OTUD6B (UniProt Q8N6M0)
T1 sequence (whole entry): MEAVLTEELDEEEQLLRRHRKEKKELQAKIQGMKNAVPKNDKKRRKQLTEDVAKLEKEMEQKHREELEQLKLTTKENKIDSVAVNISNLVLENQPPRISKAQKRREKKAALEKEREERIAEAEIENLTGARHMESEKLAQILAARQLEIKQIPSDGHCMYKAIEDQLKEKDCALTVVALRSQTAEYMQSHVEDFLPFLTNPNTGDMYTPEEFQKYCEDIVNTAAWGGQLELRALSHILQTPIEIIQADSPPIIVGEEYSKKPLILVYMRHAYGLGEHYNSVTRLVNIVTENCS
In short: (§1)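 Using Biotin-Ahx-Ub-VS at 0.5 µM final for 1 h, DUBs were labelled in HEK293T lysate (495 µg per sample) that had first been treated in triplicate with fragment at 200 µM or vehicle for 3 h. NeutrAvidin enrichment, LysC and trypsin digestion and diaPASEF LC-MS/MS followed. Spectronaut label-free quantities were global-median-normalised. Values are average log2 fragment/vehicle ratios by unpaired t-test, using proteins with ≥2 unique peptides.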

[2] = target: T2, OTUD7B (UniProt Q6GQQ9)
T2 sequence (whole entry): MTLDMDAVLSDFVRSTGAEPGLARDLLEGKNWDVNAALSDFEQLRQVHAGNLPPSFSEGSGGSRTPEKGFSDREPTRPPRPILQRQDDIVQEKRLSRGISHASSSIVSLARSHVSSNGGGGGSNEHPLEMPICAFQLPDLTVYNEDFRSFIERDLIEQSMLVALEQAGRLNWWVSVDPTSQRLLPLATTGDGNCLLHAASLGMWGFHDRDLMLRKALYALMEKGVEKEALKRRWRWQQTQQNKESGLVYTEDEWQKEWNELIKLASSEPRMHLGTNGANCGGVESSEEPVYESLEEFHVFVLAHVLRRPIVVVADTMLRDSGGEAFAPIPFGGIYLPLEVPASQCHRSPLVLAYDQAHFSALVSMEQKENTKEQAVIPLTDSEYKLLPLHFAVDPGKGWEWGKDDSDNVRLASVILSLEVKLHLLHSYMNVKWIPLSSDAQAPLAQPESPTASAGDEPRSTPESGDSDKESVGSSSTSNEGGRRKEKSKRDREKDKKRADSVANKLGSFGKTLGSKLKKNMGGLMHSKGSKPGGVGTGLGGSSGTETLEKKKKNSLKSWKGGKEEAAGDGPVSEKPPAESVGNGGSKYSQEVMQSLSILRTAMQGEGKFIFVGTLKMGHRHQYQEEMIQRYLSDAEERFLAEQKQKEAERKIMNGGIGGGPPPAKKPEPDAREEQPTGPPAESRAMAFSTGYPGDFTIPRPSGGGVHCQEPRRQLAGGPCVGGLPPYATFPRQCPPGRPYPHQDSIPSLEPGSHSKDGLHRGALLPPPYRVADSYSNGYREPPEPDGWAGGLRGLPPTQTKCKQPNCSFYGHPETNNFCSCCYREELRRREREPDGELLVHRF
In short: as §1

[3] = target: PRPF8 (UniProt Q6P2Q9)
In short: as §1

[4] = target: T3, PSMD7 (UniProt P51665)
T3 sequence (whole entry): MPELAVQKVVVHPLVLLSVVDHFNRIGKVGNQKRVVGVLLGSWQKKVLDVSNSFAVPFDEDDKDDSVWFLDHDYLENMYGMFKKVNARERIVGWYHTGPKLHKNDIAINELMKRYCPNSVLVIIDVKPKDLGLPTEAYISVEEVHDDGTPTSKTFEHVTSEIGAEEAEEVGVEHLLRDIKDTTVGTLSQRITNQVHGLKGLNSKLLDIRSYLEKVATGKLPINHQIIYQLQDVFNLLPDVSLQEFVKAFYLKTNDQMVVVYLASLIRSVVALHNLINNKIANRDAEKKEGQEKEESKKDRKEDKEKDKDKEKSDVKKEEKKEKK
In short: as §1

[5] = target: UCHL1 (UniProt P09936)
UCHL1, sequence (P09936 whole entry, looked up): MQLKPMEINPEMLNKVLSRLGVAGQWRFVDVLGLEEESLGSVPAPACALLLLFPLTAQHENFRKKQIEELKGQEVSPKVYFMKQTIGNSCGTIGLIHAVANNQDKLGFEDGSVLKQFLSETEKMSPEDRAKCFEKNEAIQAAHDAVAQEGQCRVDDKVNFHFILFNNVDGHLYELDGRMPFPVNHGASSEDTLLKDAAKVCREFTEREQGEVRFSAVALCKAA
In short: as §1

[6] = target: T4, UCHL3 (UniProt P15374)
T4 sequence (whole entry): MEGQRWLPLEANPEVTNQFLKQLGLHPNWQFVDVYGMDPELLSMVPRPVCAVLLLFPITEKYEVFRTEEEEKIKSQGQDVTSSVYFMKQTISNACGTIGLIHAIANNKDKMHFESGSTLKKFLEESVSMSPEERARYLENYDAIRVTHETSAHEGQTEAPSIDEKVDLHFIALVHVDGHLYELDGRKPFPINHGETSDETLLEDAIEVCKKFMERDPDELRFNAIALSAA
In short: as §1

[7] = target: T5, UCHL5 (UniProt Q9Y5K5)
T5 sequence (whole entry): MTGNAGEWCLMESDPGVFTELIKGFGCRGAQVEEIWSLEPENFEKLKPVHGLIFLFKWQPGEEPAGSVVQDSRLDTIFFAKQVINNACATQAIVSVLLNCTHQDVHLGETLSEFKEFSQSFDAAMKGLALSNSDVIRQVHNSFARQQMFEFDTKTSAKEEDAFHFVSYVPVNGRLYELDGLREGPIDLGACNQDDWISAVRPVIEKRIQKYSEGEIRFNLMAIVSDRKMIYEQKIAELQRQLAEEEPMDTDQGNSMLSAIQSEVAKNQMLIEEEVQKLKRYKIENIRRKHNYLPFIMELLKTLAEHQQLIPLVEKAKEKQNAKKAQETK
In short: as §1

[8] = target: USP10 (UniProt Q14694)
USP10, sequence (Q14694 whole entry): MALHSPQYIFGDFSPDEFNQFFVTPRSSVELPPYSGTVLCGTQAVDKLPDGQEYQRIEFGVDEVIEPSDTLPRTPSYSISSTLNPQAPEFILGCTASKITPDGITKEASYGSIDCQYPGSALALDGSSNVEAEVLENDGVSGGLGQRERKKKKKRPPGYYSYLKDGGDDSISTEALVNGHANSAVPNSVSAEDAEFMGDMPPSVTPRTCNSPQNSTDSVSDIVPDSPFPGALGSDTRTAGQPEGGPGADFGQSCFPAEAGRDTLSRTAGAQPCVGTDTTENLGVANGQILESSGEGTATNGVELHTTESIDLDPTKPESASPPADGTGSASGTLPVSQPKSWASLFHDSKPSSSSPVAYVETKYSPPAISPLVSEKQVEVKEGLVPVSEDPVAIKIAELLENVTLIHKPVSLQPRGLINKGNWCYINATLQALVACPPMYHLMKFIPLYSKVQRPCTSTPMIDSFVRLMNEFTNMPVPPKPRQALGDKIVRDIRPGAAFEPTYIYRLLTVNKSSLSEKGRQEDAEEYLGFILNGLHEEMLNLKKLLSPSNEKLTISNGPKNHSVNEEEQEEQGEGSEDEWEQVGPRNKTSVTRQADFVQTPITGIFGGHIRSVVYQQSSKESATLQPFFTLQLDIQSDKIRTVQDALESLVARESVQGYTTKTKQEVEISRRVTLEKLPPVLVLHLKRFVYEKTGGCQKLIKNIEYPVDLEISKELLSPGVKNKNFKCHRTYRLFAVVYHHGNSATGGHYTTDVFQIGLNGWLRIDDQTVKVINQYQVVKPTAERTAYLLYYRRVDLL
In short: as §1

[9] = target: T6, USP15 (UniProt Q9Y4E8)
T6 sequence (whole entry): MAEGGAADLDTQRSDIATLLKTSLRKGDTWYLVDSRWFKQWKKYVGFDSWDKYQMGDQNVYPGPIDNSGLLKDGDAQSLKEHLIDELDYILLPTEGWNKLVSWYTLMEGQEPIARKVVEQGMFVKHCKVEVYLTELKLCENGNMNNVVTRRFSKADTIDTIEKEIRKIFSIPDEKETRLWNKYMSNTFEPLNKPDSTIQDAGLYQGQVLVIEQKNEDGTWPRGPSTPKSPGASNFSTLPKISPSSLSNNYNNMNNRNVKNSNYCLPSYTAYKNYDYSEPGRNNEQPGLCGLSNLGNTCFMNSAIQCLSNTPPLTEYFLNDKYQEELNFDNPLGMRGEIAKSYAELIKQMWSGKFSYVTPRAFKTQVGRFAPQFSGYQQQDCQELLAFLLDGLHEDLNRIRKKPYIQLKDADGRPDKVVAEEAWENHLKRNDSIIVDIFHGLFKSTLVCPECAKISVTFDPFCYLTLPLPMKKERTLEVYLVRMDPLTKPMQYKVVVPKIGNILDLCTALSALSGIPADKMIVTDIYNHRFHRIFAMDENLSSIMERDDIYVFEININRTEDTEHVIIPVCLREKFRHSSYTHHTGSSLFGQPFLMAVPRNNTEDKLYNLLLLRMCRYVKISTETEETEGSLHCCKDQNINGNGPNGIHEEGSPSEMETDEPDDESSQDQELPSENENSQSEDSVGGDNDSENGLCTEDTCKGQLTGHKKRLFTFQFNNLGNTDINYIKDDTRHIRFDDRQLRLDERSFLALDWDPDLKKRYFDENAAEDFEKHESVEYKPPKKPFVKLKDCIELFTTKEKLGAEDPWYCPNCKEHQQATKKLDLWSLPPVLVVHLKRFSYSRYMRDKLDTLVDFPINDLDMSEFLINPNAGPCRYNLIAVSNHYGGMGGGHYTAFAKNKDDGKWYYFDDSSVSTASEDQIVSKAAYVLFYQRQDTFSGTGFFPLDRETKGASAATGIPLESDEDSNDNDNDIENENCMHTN
In short: as §1

Measured: log2 ratio of Biotin-Ahx-Ub-VS probe labelling

O=C(CCl)Nc1cccc(C(=O)N2CCSCC2)c1
inactive: [1] -0.0782 | [2] -0.71 | [3] -0.00865 | [4] -0.0955 | [5] -0.784 | [6] 0.0211 | [7] -0.176 | [8] -0.156 | [9] -0.164
